Data from publication PMC5540273 (PLoS ONE, 2017).

Assays:
Details in all cases: concentration: 1 μM, replicates: in singlicate; n = 1
[1] = tested on: TSSK3
[2] = tested on: TTK
[3] = tested on: TXK
[4] = tested on: TYK2(JH1domain-catalytic)
[5] = tested on: TYK2(JH2domain-pseudokinase)
[6] = tested on: TYRO3
[7] = tested on: ULK1
[8] = tested on: ULK2
[9] = tested on: ULK3
[10] = tested on: T1, VEGFR2
T1 construct: gene KDR

[11] = tested on: T2, VPS34
T2 construct: gene PIK3C3

[12] = tested on: VRK2
[13] = tested on: WEE1
[14] = tested on: WEE2
[15] = tested on: WNK1
[16] = tested on: WNK2
[17] = tested on: WNK3
[18] = tested on: WNK4
[19] = tested on: T3, YANK1
T3 construct: gene STK32A

[20] = tested on: T4, YANK2
T4 construct: gene STK32B
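Further: KINOMEscan kinase panel screen.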

CNc1ncnc2[nH]ncc12 [SKF-18355]
%Inh [1]: 0% | %Inh [2]: 0% | %Inh [3]: 0% | %Inh [4]: 15% | %Inh [5]: 27% | %Inh [6]: 0% | %Inh [7]: 11% | %Inh [8]: 42% | %Inh [9]: 14% | %Inh [10]: 1% | %Inh [11]: 30% | %Inh [12]: 10% | %Inh [13]: 5% | %Inh [14]: 0% | %Inh [15]: 0% | %Inh [16]: 0% | %Inh [17]: 12% | %Inh [18]: 0% | %Inh [19]: 0% | %Inh [20]: 9%

O=C(NCCNc1ccnc(Nc2ccc(F)cc2)n1)c1cc2ccccc2s1 [GSK1379874]
%Inh [1]: 22% | %Inh [2]: 0% | %Inh [3]: 100% | %Inh [4]: 0% | %Inh [5]: 21% | %Inh [6]: 0% | %Inh [7]: 3% | %Inh [8]: 0% | %Inh [9]: 1% | %Inh [10]: 0% | %Inh [11]: 16% | %Inh [12]: 0% | %Inh [13]: 38% | %Inh [14]: 5% | %Inh [15]: 0% | %Inh [16]: 0% | %Inh [17]: 16% | %Inh [18]: 39% | %Inh [19]: 0% | %Inh [20]: 0%

COc1ccc(Nc2ncc(C#N)c(Nc3ccccc3C(N)=O)n2)cc1N1CCN(C)CC1.Cl [GSK1558669]
%Inh [1]: 79% | %Inh [2]: 99.5% | %Inh [3]: 84% | %Inh [4]: 99.8% | %Inh [5]: 99.7% | %Inh [6]: 35% | %Inh [7]: 100% | %Inh [8]: 100% | %Inh [9]: 100% | %Inh [10]: 100% | %Inh [11]: 43% | %Inh [12]: 0% | %Inh [13]: 99.8% | %Inh [14]: 100% | %Inh [15]: 66% | %Inh [16]: 31% | %Inh [17]: 4% | %Inh [18]: 0% | %Inh [19]: 93.5% | %Inh [20]: 68%

NS(=O)(=O)c1cccc(-c2ccc3ncc(N4CCOCC4)nc3c2)c1 [GSK1535721]
%Inh [1]: 6% | %Inh [2]: 6% | %Inh [3]: 0% | %Inh [4]: 0% | %Inh [5]: 31% | %Inh [6]: 0% | %Inh [7]: 0% | %Inh [8]: 0% | %Inh [9]: 2% | %Inh [10]: 10% | %Inh [11]: 87% | %Inh [12]: 8% | %Inh [13]: 5% | %Inh [14]: 8% | %Inh [15]: 0% | %Inh [16]: 0% | %Inh [17]: 24% | %Inh [18]: 16% | %Inh [19]: 2% | %Inh [20]: 3%

COc1cc(Nc2nccc(N3CCC(NC(=O)c4cccc(NC(C)=O)c4)C3)n2)cc(OC)c1OC (centres unmarked) [GSK1379754]
%Inh [1]: 20% | %Inh [2]: 27% | %Inh [3]: 7% | %Inh [4]: 68% | %Inh [5]: 19% | %Inh [6]: 0% | %Inh [7]: 10% | %Inh [8]: 0% | %Inh [9]: 87% | %Inh [10]: 10% | %Inh [11]: 35% | %Inh [12]: 0% | %Inh [13]: 4% | %Inh [14]: 1% | %Inh [15]: 6% | %Inh [16]: 0% | %Inh [17]: 14% | %Inh [18]: 0% | %Inh [19]: 0% | %Inh [20]: 0%

COc1ccc(Nc2nccc(N3CCC(NC(=O)Nc4cc(C)ccc4C)C3)n2)cc1 (centres unmarked) [GSK1379741]
%Inh [1]: 9% | %Inh [2]: 0% | %Inh [3]: 0% | %Inh [4]: 0% | %Inh [5]: 23% | %Inh [6]: 0% | %Inh [7]: 15% | %Inh [8]: 0% | %Inh [9]: 12% | %Inh [10]: 0% | %Inh [11]: 0% | %Inh [12]: 0% | %Inh [13]: 14% | %Inh [14]: 0% | %Inh [15]: 7% | %Inh [16]: 59% | %Inh [17]: 18% | %Inh [18]: 40% | %Inh [19]: 0% | %Inh [20]: 0%

CN(C1=C(c2ccccc2)C(=O)NC1=O)c1ccccc1 [SB-334860]
%Inh [1]: 15% | %Inh [2]: 0% | %Inh [3]: 83% | %Inh [4]: 0% | %Inh [5]: 0% | %Inh [6]: 0% | %Inh [7]: 5% | %Inh [8]: 8% | %Inh [9]: 6% | %Inh [10]: 12% | %Inh [11]: 0% | %Inh [12]: 8% | %Inh [13]: 13% | %Inh [14]: 0% | %Inh [15]: 8% | %Inh [16]: 28% | %Inh [17]: 17% | %Inh [18]: 1% | %Inh [19]: 0% | %Inh [20]: 15%

CC(=O)Nc1ccc(COc2ccc(Nc3ccnc4cc(-c5ccccn5)ccc34)cc2)cc1.Cl [GW440148]
%Inh [1]: 12% | %Inh [2]: 0% | %Inh [3]: 3% | %Inh [4]: 20% | %Inh [5]: 5% | %Inh [6]: 0% | %Inh [7]: 0% | %Inh [8]: 0% | %Inh [9]: 3% | %Inh [10]: 99.6% | %Inh [11]: 0% | %Inh [12]: 0% | %Inh [13]: 18% | %Inh [14]: 0% | %Inh [15]: 10% | %Inh [16]: 9% | %Inh [17]: 21% | %Inh [18]: 83% | %Inh [19]: 6% | %Inh [20]: 2%

CN(C(=O)c1ccc(-c2cc(-c3c[nH]nc3-c3ccccn3)ccn2)cc1)C1CCOCC1 [GW810083]
%Inh [1]: 33% | %Inh [2]: 0% | %Inh [3]: 0% | %Inh [4]: 12% | %Inh [5]: 25% | %Inh [6]: 0% | %Inh [7]: 5% | %Inh [8]: 14% | %Inh [9]: 12% | %Inh [10]: 0% | %Inh [11]: 24% | %Inh [12]: 100% | %Inh [13]: 0% | %Inh [14]: 22% | %Inh [15]: 0% | %Inh [16]: 0% | %Inh [17]: 0% | %Inh [18]: 0% | %Inh [19]: 0% | %Inh [20]: 0%

CCc1ccnc(/C=C/c2n[nH]c3cc(Sc4ccccc4C(=O)NC)ccc23)c1
%Inh [1]: 0% | %Inh [2]: 0% | %Inh [3]: 0% | %Inh [4]: 11% | %Inh [5]: 0% | %Inh [6]: 0% | %Inh [7]: 3% | %Inh [8]: 31% | %Inh [9]: 9% | %Inh [10]: 99.9% | %Inh [11]: 6% | %Inh [12]: 13% | %Inh [13]: 0% | %Inh [14]: 0% | %Inh [15]: 0% | %Inh [16]: 39% | %Inh [17]: 0% | %Inh [18]: 0% | %Inh [19]: 0% | %Inh [20]: 0%
